Source: PubChem BioAssay (EPA / NIEHS)
Results filed as inconclusive are left out. Activity calls are given as the source filed them. How the source made its calls: active means hit-call score of the fitted dose curve at least 0.9, where 1 is the maximum; inconclusive means response in the unintended direction; inactive means score below 0.9.

What was measured:
[1] = ATG_XTT_Cytotoxicity: Cytotoxicity Assessment in the Attagene TRANS-FACTORIAL HepG2 Assay (AID 2283584)
In short: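 HepG2 cells transiently transfected with GAL4-UAS multiple reporter units, dosed 24 h; cytotoxicity read by XTT as loss of signal versus DMSO baseline.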

[2] = TOX21_p53_BLA_p2_viability: Viability Assessment in the Tox21 HCT-116 p53 Agonism Beta-lactamase Assay, Phase 2 (AID 2283591);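 further: compound exposure lasted 16 h at 37 °C; actives lower the ATP signal meaning cytotoxicity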
In short: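 HCT-116 p53-bla cells (4000/well) rested 5 h at 37C, then received compounds in DMSO (217-fold dilution) for 16 h at 37C, 5% CO2. After the CCF4 read, CellTiter-Glo was added; ATP luminescence was read after 30 min at room temperature.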

[3] = target: Cellular tumor antigen p53 (Homo sapiens) (UniProt P04637); assay: TOX21_p53_BLA_p2_ratio: Tox21 HCT-116 p53 Agonism Beta-lactamase Assay, Ratio, Phase 2 (AID 2283592)
Sequence of Cellular tumor antigen p53 (Homo sapiens) (P04637 whole entry, looked up): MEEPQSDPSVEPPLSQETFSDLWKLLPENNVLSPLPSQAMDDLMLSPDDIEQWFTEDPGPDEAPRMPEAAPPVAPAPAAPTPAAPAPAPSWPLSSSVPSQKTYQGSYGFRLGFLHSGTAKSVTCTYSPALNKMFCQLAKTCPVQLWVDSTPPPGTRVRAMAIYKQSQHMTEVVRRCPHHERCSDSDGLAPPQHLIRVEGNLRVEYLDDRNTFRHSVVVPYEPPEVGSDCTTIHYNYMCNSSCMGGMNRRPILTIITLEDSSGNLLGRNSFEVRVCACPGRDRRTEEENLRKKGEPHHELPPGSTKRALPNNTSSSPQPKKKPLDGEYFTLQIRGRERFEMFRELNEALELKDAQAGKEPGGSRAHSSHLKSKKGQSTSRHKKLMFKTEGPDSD
In short: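 First, HCT116 reporter cells settle for 5 h at 37C. Next, DMSO compound solutions are pinned in (217-fold dilution) and left 16 h. Finally, CCF4-AM substrate is loaded 2 h at room temperature and the 460/530 nm ratio read.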

[4] = TOX21_p53_BLA_p4_viability: Viability Assessment in the Tox21 HCT-116 p53 Agonism Beta-lactamase Assay, Phase 4 (AID 2283597);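 further: hits lower the luminescence signal meaning cytotoxicity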
In short: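 4000 HCT116 cells per well; 5 h attachment; compounds from DMSO, 217-fold dilution; 16 h at 37C. Then CCF4-AM, 2 h RT, followed by CellTiter-Glo, 30 min RT, luminescence. Decrease = cytotoxicity.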

[5] = target: Cellular tumor antigen p53 (Homo sapiens) (UniProt P04637); assay: TOX21_p53_BLA_p5_ratio: Tox21 HCT-116 p53 Agonism Beta-lactamase Assay, Ratio, Phase 5 (AID 2283599)
In short: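 HCT-116 cells carrying a p53-inducible beta-lactamase reporter were seeded at 4000 cells/well and dosed after 5 h with compound in DMSO (217-fold dilution). After 16 h at 37C, CCF4-AM substrate was added for 2 h, and the 460/530 nm emission ratio was scored as gain-of-signal versus DMSO.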

[6] = target: Cellular tumor antigen p53 (Homo sapiens) (UniProt P04637); assay: TOX21_p53_BLA_p3_ratio: Tox21 HCT-116 p53 Agonism Beta-lactamase Assay, Ratio, Phase 3 (AID 2283596)
In short: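 Cells were seeded at 4000/well, rested 5 h at 37C, then dosed with DMSO compound solutions (217-fold dilution) for 16 h. CCF4-AM substrate was loaded for 2 h at room temperature, and the 460/530 nm emission ratio was fitted for gain of signal versus DMSO.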

[7] = TOX21_p53_BLA_p3_viability: Viability Assessment in the Tox21 HCT-116 p53 Agonism Beta-lactamase Assay, Phase 3 (AID 2283593);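 further: cells exposed to compound for 16 h before reading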
In short: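 HCT-116 cells (4000/well) rested 5 h at 37C, then got DMSO compounds by pin tool (217-fold dilution) for 16 h at 37C, 5% CO2. After the bla read, CellTiter-Glo was added and luminescence read at 30 min, room temperature.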

Measured: outcome

S=c1[nH][nH]c(=S)s1
not listed: [6] | [7]
inactive: all other assays above

CCCCCCCC1CCCC1=O (stereo not given)
not listed: [7]
inactive: all other assays above

C=CCOCC(O)CO (stereo not given)
not listed: [3] | [4]
inactive: all other assays above

CN(C)c1ccc(C=O)cc1
inactive: [1] | [3] | [7] | [6]
